Shown are actives, neighbours in structure and some others; about 0.44% of the full set was active somewhere.
EPAC2 antag: qHTS for Antagonist of cAMP-regulated guanine nucleotide exchange factor 2 (EPAC2): primary screen | Rap guanine nucleotide exchange factor 4 (Homo sapiens), Q8WZA2 | EPAC2 GEF exchange of Rap1B-BODIPY-GDP, fluorescence | 0.18% of 360,000 active | Potency, µM (titrated, usually from 114 µM), without a hit: at the highest dose activity, negative = inhibition, hits mostly inhibitors; note: % is set by controls: 0 for no effect and ±100 for the full control effect; nearly all actives have a fitted effect of over 45% in size
USP2a block: qHTS Assay for Inhibitors of Ubiquitin-specific Protease USP2a Using CHOP2 as the Reporter. Ubiquitin carboxyl-terminal hydrolase 2 (Homo sapiens), O75604. USP2 core, Ub-CHOP2 coupled fluorogenic reporter, 485/531. Potency, µM (highest dose often 38.3 µM), for inactives: at the top dose activity change, negative = inhibition, most hits filed as inhibitors. 0.01% of 330,000 active. AID 463254, 2010;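 note: plate controls were DMSO wells for no effect and full inhibition by NEM control for full effect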
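Deubiquitinase activity read as fluorescence (485/531 nm) after Ub-CHOP2 cleavage activates the enterokinase reporter on its substrate; USP2 core 10nM, Ub-CHOP2 and substrate 25nM each, 30min compound preincubation then 60min RT; data normalized to NEM, curves fitted.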
EPAC2 agonist: qHTS for Agonist of cAMP-regulated guanine nucleotide exchange factor 4 (EPAC2): primary screen | Rap guanine nucleotide exchange factor 4 (Homo sapiens), Q8WZA2 | 0.079% of 360,000 active | AID 720711, 2013 | Potency, µM (doses to about 154 µM), for the others: at the highest dose activation, actives largely listed as activators | EPAC2 activation, biochemical qHTS; response scale: 100% = 6.5 mM cAMP response; note: nearly all actives have a fitted effect of over 50% in size
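In this primary screen, activation is scored as increased exchange of BODIPY-GDP from Rap1B by 100 nM EPAC2, with 50 uM GDP as competitor. Signal is normalized to the 6.5 mM cAMP agonist control.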
USP1 inh: Inhibitors of USP1/UAF1: Primary Screen; Ubiquitin carboxyl-terminal hydrolase 1 (Homo sapiens), O94782; recombinant USP1/UAF1, Ub-Rhodamine cleavage fluorescence; Potency, µM (top dose mostly 57.1 µM), inactives show top-dose activity change, negative = inhibition, usual class: inhibitors; 0.23% of 390,000 active; AID 743255, 2014; note: % is set by controls: 0 for no effect and ±100 for the full control effect; nearly all actives have a fitted effect of over 60% in size
Target sequence (O94782 whole entry, looked up): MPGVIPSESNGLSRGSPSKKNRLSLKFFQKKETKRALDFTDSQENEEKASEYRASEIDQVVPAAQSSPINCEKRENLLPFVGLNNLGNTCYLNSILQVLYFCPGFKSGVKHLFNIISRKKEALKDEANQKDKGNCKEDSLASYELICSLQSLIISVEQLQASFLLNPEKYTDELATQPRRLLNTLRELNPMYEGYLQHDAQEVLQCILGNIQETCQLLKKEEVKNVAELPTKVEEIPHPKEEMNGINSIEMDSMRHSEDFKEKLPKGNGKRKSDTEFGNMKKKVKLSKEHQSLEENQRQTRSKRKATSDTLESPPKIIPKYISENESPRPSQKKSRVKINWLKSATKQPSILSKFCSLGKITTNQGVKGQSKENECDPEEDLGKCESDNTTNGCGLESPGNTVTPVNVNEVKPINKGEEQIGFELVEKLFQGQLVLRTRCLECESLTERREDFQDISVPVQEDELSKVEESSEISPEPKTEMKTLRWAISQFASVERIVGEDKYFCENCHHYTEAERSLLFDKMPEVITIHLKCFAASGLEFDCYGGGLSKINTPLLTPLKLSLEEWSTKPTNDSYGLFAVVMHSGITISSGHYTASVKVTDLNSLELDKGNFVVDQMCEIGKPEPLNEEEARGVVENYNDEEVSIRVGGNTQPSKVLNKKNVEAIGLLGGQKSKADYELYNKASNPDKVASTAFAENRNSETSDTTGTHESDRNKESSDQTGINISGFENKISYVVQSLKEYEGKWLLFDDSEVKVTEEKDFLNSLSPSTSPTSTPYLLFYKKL
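High-throughput fluorogenic screen: 1nM USP1/UAF1 complex, Ub-Rho substrate 150nM final, 50mM HEPES pH 7.8 with 0.5mM EDTA, 0.1 mg/ml BSA, 1mM TCEP and 0.01% Tween-20.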
EPAC1 antagonist: qHTS for Antagonist of cAMP-regulated guanine nucleotide exchange factor 3 (EPAC1): primary screen | Rap guanine nucleotide exchange factor 3 (Homo sapiens), O95398 | EPAC1 GEF assay, Rap1b-BODIPY-GDP exchange fluorescence | Potency, µM (series often up to 115 µM), inactives show at the top dose activity change, negative = inhibition, actives largely listed as inhibitors | 0.14% of 360,000 active | AID 720709, 2013;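 note: plate controls were vehicle for no effect and positive control for full effect; nearly all actives have a fitted effect of over 50% in size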
EPAC1 agonist: qHTS for Agonist of cAMP-regulated guanine nucleotide exchange factor 3 (EPAC1): primary screen. EPAC1 agonist qHTS, biochemical assay; response scale: 100% = response to 6.5 mM cAMP. Potency, µM (series often up to 154 µM), inactives show at the highest dose activation, hits mostly activators. 0.073% of 360,000 active. Rap guanine nucleotide exchange factor 3 (Homo sapiens), O95398; note: nearly all actives have a fitted effect of over 60% in size
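Multi-concentration qHTS readout: loss of Rap1B-bound BODIPY-GDP fluorescence driven by 100 nM EPAC1 with excess GDP (50 uM), monitored kinetically at room temperature; agonist response expressed relative to 6.5 mM cAMP.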
* hit, by the source's call; i = inactive; ? = inconclusive; / = no result shown. Calls come from the whole dose curve; as a rule, active = well fitted curve in the direction sought with a large enough effect; inconclusive = small, poorly fitted or top-dose-only effect, or another doubt; inactive = no such curve, though single readings can be large; an effect the other way counts as inactive or inconclusive. Potency is the fitted concentration of half-maximal effect.

SMILES	EPAC2 antag	USP2a block	EPAC2 agonist	USP1 inh	EPAC1 antagonist	EPAC1 agonist
O=C(Cn1cnc2scc(-c3cccc([N+](=O)[O-])c3)c2c1=O)NCc1ccco1	4%	2%	-5%	-9%	56µM*	1%
Cc1ccc2oc(=O)n(Cc3ccccc3OC(C)C)c2c1	?	-2%	10%	-19%	3%	7%
c1ccc(COc2cccc(CNCc3cccnc3)c2)cc1	1%	4%	7%	-2%	-23%	5%
O=C(O)CN1C(=O)/C(=C\c2cccc(OCc3ccccc3F)c2)SC1=S	89µM*	-9%	0%	-18%	?	6%
COc1cc(NC(=O)c2cc3ccccc3o2)c(OC)cc1Br	4%	-3%	10µM*	-2%	-4%	4%
CN1CCN(C2=C(Cl)C(=O)c3ccccc3C2=O)CC1	?	/	26%	3.5µM*	28µM*	5%
N#CC(Sc1ccccn1)c1ccc(Cl)cc1Cl (stereo not given)	25µM*	3%	21%	-15%	-13%	5%
Cc1ccc(-c2cc(C(=O)Nc3ccc4c(c3)OCCO4)c3ccccc3n2)cc1	-14%	3%	7.9µM*	?	-5%	8%
COc1cccc(/C=C2/NC(=O)N(CC(=O)Nc3ccc(C)cc3)C2=O)c1OCc1cccc(C(=O)O)c1	-2%	1%	11%	25µM*	?	23%
C=CCOC(=O)C1=C(C)NC(C)=C(C(=O)OCC=C)C1c1ccco1	45µM*	2%	2%	-8%	-14%	0%
Cc1ccc(N=C2C(=O)Nc3ccccc32)cc1	12%	-1%	11%	?	-10%	14%
COc1cccc(C2CC(=O)Nc3c2ccc(C)c3C)c1OC (stereo not given)	/	/	/	-19%	/	/
COc1ccc2cc3[n+](cc2c1O)CCc1cc2c(cc1-3)OCO2	89µM*	/	19%	/	?	0%
O=C(COc1ccc(F)cc1)NCC(c1ccc(Cl)cc1)N1CCCCC1 (stereo not given)	/	/	/	-17%	/	/
Cc1ccc(C)c(Cn2c(=O)cc(C)c3c(C)nn(C)c32)c1	/	/	/	-13%	/	/
COc1ccc(NC(=O)C(c2ccc(C(F)(F)F)cc2)n2c(=O)c(-c3cc4ccccc4[nH]3)nc3ccccc32)cc1 (stereo not given)	-13%	/	3%	/	-8%	-13%
CCOc1cccc(CNc2ccc(O)cc2)c1OCc1ccc(Cl)cc1Cl	?	-1%	-7%	32µM*	50µM*	13%
COc1ccc(OC)c(/C=C2\SC(=S)N(NS(=O)(=O)c3ccc(C)cc3)C2=O)c1	?	-2%	9%	?	56µM*	9%
O=C1N(Cc2cccc(C(F)(F)F)c2)c2ccccc2S(=O)(=O)N1c1cccc(Cl)c1	/	/	/	-25%	/	/
CCc1ccc(CN(Cc2cn[nH]c2-c2ccc(OC)cc2)C(=O)Nc2ccc(Br)cc2)cc1	/	/	/	-23%	/	/
COc1cccc(-c2nc(SCC(=O)Nc3nc(-c4ccccc4)c(C)s3)[nH]c(=O)c2C#N)c1	25µM*	0%	-2%	-17%	?	2%
COc1ccc(C2c3c(n(C)c4ccccc34)C(=O)N2CC(=O)Nc2ccccc2F)cc1 (stereo not given)	/	/	/	-19%	/	/
CNC(=O)C1CCC(Cn2c(=O)c3sccc3n(CC(=O)NCc3ccc(C)cc3)c2=O)CC1 (stereo not given)	/	/	/	-14%	/	/
CN(C)CCCN(C(=O)c1cc2cc([N+](=O)[O-])ccc2s1)c1nc2cc3c(cc2s1)OCCO3	50µM*	-1%	27%	0%	?	19%
CC1=CCC[C@@H]2[C@@](C)(CC/C(C)=C/C(=O)O)[C@H](C)CC[C@@]12C	32µM*	0%	-9%	?	?	-19%
SMILES	EPAC2 antag	USP2a block	EPAC2 agonist	USP1 inh	EPAC1 antagonist	EPAC1 agonist
CC(C)(C)c1c(Cl)c(O)c(-c2ccccc2)c(=O)n1-c1ccccc1	-6%	1%	0%	-7%	79µM*	-4%
CCc1ccccc1NC(=O)COC(=O)c1c(C)nsc1NC	3%	1%	4%	-22%	9%	-7%
COc1ccc(-c2cc3ccc(O)c(CN4CCOCC4)c3oc2=O)cc1OC	/	/	/	-11%	/	/
CC(Oc1ccccc1)C(=O)Nc1ccccc1C(=O)OCc1cc(=O)n2nc(C3CC3)sc2n1 (stereo not given)	/	/	/	-2%	/	/
CCN1CCc2c(sc(NC(=O)c3ccc(S(=O)(=O)N(C)c4ccccc4)cc3)c2C(=O)NC)C1	18%	-1%	100µM*	?	7%	8%
N#Cc1c(Nc2ccccc2)sc(C(=O)c2ccccc2)c1N	35µM*	3%	1%	-2%	3%	3%
O=C1c2cccnc2-c2ncccc21	4%	1%	8%	-23%	-5%	0%
CCc1cccc2cc3c(N)c(C(=O)Nc4ccc(S(=O)(=O)N5CCCC5)cc4)sc3nc12	56µM*	11%	-100%	220%	50µM*	-324%
CCc1ccc(/C=C2/SC(=S)N(CCCC(=O)Nc3ccccc3C(=O)O)C2=O)cc1	?	4%	-6%	-19%	40µM*	2%
COc1cc(NC(=O)CCCN2C(=O)CCn3nc(-c4cn(C)c5ccccc45)cc32)cc(OC)c1	/	/	/	-31%	/	/
CCSc1ccc2c(c1)N(CCCN1CCN(C)CC1)c1ccccc1S2	-10%	2%	6%	13%	-17%	-7%
N#C/C(=C/c1ccncc1)c1nc2ccccc2c(=O)[nH]1	-3%	3%	3%	-12%	3%	2%
CCOc1ccccc1CNC(=O)CCc1c(C)nn(-c2ccc(N3CCCCC3)nn2)c1C	/	/	/	20%	/	/
COc1ccccc1CNS(=O)(=O)c1cc(CN2C(=O)c3cccnc3C2=O)ccc1OC	-13%	3%	0%	-13%	-13%	-6%

Source: PubChem (National Center for Advancing Translational Sciences (NCATS))
